# Source: PubChem (National Center for Advancing Translational Sciences (NCATS))
# PK Bst – Pyruvate Kinase | Potency, µM | 51,000 tested, 1.2% active | purified pyruvate kinase, luminescence ATP production; ribose 5-phosphate activator present at AC10 | AID 361, 2006; in the data active = potency below about 11 µM; inconclusive = mostly about 12 µM to 25 µM;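 the screen sought inhibitors and activators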;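 note: potency is the fitted concentration of half-maximal effect; scaled between full activation by ribose 5 phosphate and full inhibition by luteolin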
# GBA activity – Glucocerebrosidase. purified enzyme, resorufin glucoside fluorescence (screen aimed at inhibitors), 20 min. Potency, µM. 48,000 tested, 1.1% active; in the data active = potency below about 15 µM; inconclusive = mostly about 16 µM to 33 µM;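 note: potency is the fitted concentration of half-maximal effect; the screen sought inhibitors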
# Target sequence (P04062 whole entry, looked up): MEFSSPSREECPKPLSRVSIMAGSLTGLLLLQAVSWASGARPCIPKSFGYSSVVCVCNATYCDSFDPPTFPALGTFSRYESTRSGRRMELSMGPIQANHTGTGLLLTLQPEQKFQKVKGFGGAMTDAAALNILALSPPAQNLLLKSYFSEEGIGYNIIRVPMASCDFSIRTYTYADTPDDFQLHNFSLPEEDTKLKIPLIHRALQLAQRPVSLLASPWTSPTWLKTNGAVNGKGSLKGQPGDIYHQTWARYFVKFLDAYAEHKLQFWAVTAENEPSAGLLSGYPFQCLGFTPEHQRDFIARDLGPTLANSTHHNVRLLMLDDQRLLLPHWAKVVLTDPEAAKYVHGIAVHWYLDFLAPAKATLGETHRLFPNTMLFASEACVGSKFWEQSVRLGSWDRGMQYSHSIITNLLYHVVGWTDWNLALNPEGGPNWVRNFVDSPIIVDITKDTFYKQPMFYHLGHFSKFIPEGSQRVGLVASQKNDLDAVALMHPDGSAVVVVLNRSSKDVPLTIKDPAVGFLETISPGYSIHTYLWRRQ
#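 Normal human glucocerebrosidase (0.2 nM final) was assayed with resorufin β-D-glucopyranoside (30 uM final) in 50mM citric acid/KH2PO4, 10mM sodium taurocholate, 0.01% tween-20, pH 5.9. Compounds were titrated; fluorescence (Ex 548, Em 600) read after 20 min at RT.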
# HEK293 cAMP cs – qHTS Assay for Agonists of the Thyroid Stimulating Hormone Receptor: Activators of Intracellular cAMP Concentrations in Parental HEK 293; 73,000 tested, 2.5% active; Potency, µM (doses to about 57.1 µM), without a hit: top-dose activation, hits mostly activators; parental HEK293 CNG cAMP sensor, membrane potential fluorescence; note: potency is the fitted concentration of half-maximal effect; % of control where 0% means no effect; nearly all actives have a fitted effect of over 55% in size
#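 Counterscreen for endogenous-receptor signalling: CNG-channel HEK 293 cells report cAMP rise by membrane depolarization. After 60 min dye equilibration with 100 uM RO 20-1724, compounds incubated 30 min before bottom-read fluorescence at 590 nm.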
# Luciferase inh – qHTS Assay for Inhibitors of Firefly Luciferase. AID 411, 2009. purified firefly luciferase, luminescence, 8 min. Potency, µM (doses to about 57.1 µM), for the others: at the top dose activity change, negative = inhibition, actives largely listed as inhibitors. 72,000 tested, 2.2% active. Luciferin 4-monooxygenase (Photinus pyralis), P08659; note: potency is the fitted concentration of half-maximal effect; % is set by controls: 0 for no effect and ±100 for the full control effect; nearly all actives have a fitted effect of over 40% in size
#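 Substrate buffer containing 10 uM ATP (pH 7.2 imidazole, Mg2+, KCl, detergent, BSA) is dispensed, compound pinned in, then luciferase/luciferin detector mix added. After 8 min at ambient temperature, light output is measured.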
# TSHR agonist – qHTS Assay for Agonists of the Thyroid Stimulating Hormone Receptor; Thyrotropin receptor (Homo sapiens), P16473; HEK293-CNG-TSHR cells (CNG channel as cAMP sensor), membrane potential dye, cAMP; Potency, µM (highest dose often 57.1 µM), inactives show top-dose activation, usual class: activators; 73,000 tested, 0.48% active; active = well fitted activation curve with a large enough effect in the main read-out, with a control signal flat, not every such curve was filed as active; inconclusive = small, poorly fitted or top-dose-only effect, or a change in a side signal; inactive = no such curve, though single readings can be large or run the other way; % of control where 0% means no effect;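 note: the control signal comes from parental cells without the receptor; potency is the fitted concentration of half-maximal effect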
#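 HEK 293 cells stably expressing TSHR and a cAMP-gated CNG channel; parental CNG-only cells as counterscreen. Cells preloaded 60 min with membrane potential dye plus 100 uM RO 20-1724, then compound 30 min; fluorescence read at 590 nm.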
# HEK293 cAMP cnt – Confirmation Concentration-Response Assay for Agonists of the Thyroid Stimulating Hormone Receptor: Activators of Intracellular cAMP Concentrations in Parental HEK 293. 150 tested, under 10 active. shares compounds with TSHR agonist. activity change, negative = inhibition, % at 32.9 µM. parental HEK293 CNG biosensor, cAMP membrane potential fluorescence
# Active calls of the source: *; u = inconclusive; x = not tested or not shown; [ ] = remark or other dose. Shown are actives, neighbours in structure and some others; about 5.8% of the full set was active somewhere. Unless noted, calls come from the whole dose curve; as a rule, active = well fitted curve in the direction sought with a large enough effect; inconclusive = small, poorly fitted or top-dose-only effect, or another doubt; inactive = no such curve, though single readings can be large; an effect the other way counts as inactive or inconclusive.
SMILES,PK Bst,GBA activity,HEK293 cAMP cs,Luciferase inh,TSHR agonist,HEK293 cAMP cnt
CC1=CCC2C(=O)N(c3ccc(Br)cc3C)C(=O)C2C1 (stereo not given),>57,>77,3%,-1%,25µM*,-2
CCn1c(=O)c(C(=O)CN2CCCc3ccccc32)c(N)n(Cc2ccccc2)c1=O,>57,>77,-8%,0%,-21%,-17[25.6 µM]
COC(=O)C1=C(C)OC(N)=C(C#N)C1c1c(C)nn(-c2ccccc2)c1Cl (stereo not given),>57,>77,15%,-1%,6.3µM*,6
Cc1ccc(S(=O)(=O)NC(=O)Nn2c(C)nnc2C)cc1,x,x,3%,1%,10%,2[25.6 µM]
CC1(C)CC(=O)C2=C(C1)OC(N)=C(C#N)C2CCc1ccccc1 (stereo not given),>57,x,28%,-4%,20µM*,14
O=C(NCc1ccco1)c1cc(-c2ccccc2)c(N2CCOCC2)s1,>57,>77,0%,-3%,-7%,-62[25.6 µM]
NC(=O)c1nsc(C(=O)N(CC(=O)NCc2ccc3c(c2)OCO3)C2CCCCC2)c1N,>57,>77,18%,-1%,2µM*,9
CCOC(=O)C1C(=O)Nc2nc(C)nn2C1c1ccccc1 (stereo not given),>57,>77,-1%,2%,4µM*,-7
Oc1ccc(Cn2c(-c3ccc(O)cc3)nc3ccccc32)cc1,x,x,-1%[11.4 µM],2%[11.4 µM],5%[11.4 µM],x
CCOC(=O)C(NC(=O)c1ccc(OC)cc1)(Nc1cc(C)on1)C(F)(F)F (stereo not given),>57,>77,14%,-1%,6%,x
COc1ccc(S(=O)(=O)N(C)CC(=O)N2CCCCCC2)cc1OC,>57,>77,6%,1%,1%,-44[25.6 µM]
COc1cc(NC(=O)c2cc(-n3cnnc3)ccc2Cl)cc(OC)c1,x,>77,6%,0%,x,-1[25.6 µM]
N#C[C@H](Cc1ccc(O)cc1)c1ccc(O)cc1,x,x,-11%,-4%,-5%,x
O=C(OCc1ccc(F)cc1Cl)c1ccccn1,>57,>77,-3%,3%,-3%,x
CCCc1ccc(Oc2cn[nH]c2-c2ccc(O)cc2O)cc1,x,x,-3%[11.4 µM],-1%,-13%[11.4 µM],x
CCCCC(c1nnnn1CC1CCCO1)N1CCN(c2cccc(C)c2C)CC1 (stereo not given),>57,u,u,1%,u,x
N#Cc1nc(COc2ccccc2)oc1NCCCn1ccnc1,>57,x,9%,-4%,11%,x
N#Cc1nc(-c2ccccc2)oc1N1CCCCC1,>57,>77,u,1%,u,x
C[C@@H](C(=O)Nc1ccc2ccccc2c1)[C@H]1C[C@]1(C)[C@H](NC(=O)c1cnccn1)c1ccccc1,x,x,16µM*,x,u,x
CC1CCC2C(=O)N3C(CCC(C)C3c3ccccc3Br)C(=O)N2C1c1ccc(C#CCN(C)C)cc1 (stereo not given),x,x,0%[11.4 µM],x,21%[11.4 µM],x
CCS(=O)(=O)N1CCN(C(C)CCc2ccccc2)CC1 (stereo not given),x,x,9%[11.4 µM],-3%,x,-3
O=C(NCCc1ccc(Cl)cc1)C1CCN(S(=O)(=O)N2CCCCC2)CC1,>57,>77,u,3%,u,x
CCCCOC(=O)Nc1nc2ccc(OC)cc2s1,x,x,11%[11.4 µM],-1%,x,x
O=C1Nc2cc3c(cc2Sc2ccccc21)OCCO3,>57,x,u,7%,u,x
CCOc1ccc(NC(=O)C(C)SC(N)=O)cc1 (stereo not given),x,x,-17%,0%,-32%,-37[25.6 µM]
Cc1cc(=O)[nH]c(SCCOc2ccc3c(c2)CCC3)n1,>57,>77,11%,0%,x,25
COC(=O)CNC(=O)C12CC3(C)CC(C)(CC(C)(C3)C1)C2,>57,>77,5%,-1%,13µM*,8
